Compounds with a hit are over-represented: about 19% of the library has one in this group of screens.
TDP1 cell CPT: growth inhibition of DT40 Tdp1-/-;hTDP1 cells with camptothecin (screen for TDP1 inhibitors) | chicken DT40 Tdp1-/-;hTDP1 cells + 20 nM CPT, ATP luminescence, 48 h | Potency, µM (doses to about 46.2 µM), for inactives: top-dose activity change, negative = growth inhibition, usual class: inhibitors | 12% of 420,000 active | AID 686979; further: potency means the concentration at half of the fitted maximal effect; on the % scale 0 is the no-effect control and ±100 the full control effect; nearly all actives have a fitted effect of over 55% in size
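Cell growth measured by CellTiter-Glo luminescence after a minimum 48 h, 37 C compound exposure with 20 nM CPT in Tdp1-knockout DT40 cells stably expressing hTDP1, seeded 400/well; qHTS titration format.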
DT40 TDP1 no CPT: qHTS for Inhibitors of human tyrosyl-DNA phosphodiesterase 1 (TDP1): qHTS in cells in absence of CPT; AID 686978, 2013; DT40 Tdp1-/- hTDP1 cells, no CPT, ATP luminescence, 48 h; Potency, µM (doses to about 46.2 µM), for the others: top-dose activity change, negative = growth inhibition, hits mostly inhibitors; 15% of 420,000 active; further: potency means the concentration at half of the fitted maximal effect; on the % scale 0 is the no-effect control and ±100 the full control effect; nearly all actives have a fitted effect of over 55% in size
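Cells were dispensed at 400 per well, compounds added by pin tool, plates incubated ≥48 hr at 37 °C, then CellTiter-Glo added for 30 min at room temperature before luminescence reading. Line: DT40 Tdp1-/- complemented with hTDP1; camptothecin omitted.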
TGFb inhibitor: inhibitors of TGF-b signaling. Potency, µM (doses to about 46.1 µM), for the others: at the highest dose activity, negative = inhibition, hits mostly inhibitors. 1.2% of 410,000 active. HepG2 CAGA-GFP TGF-b/SMAD3 reporter, GFP fluorescence, 18 h; TGF-beta stimulated, 500 pg/mL final; further: potency means the concentration at half of the fitted maximal effect; on the % scale 0 is the no-effect control and ±100 the full control effect; nearly all actives have a fitted effect of over 65% in size
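TGF-beta reporter screen: HEPG2 CAGA-GFP, 1% FBS, 500 pg/mL TGF-beta final, 18 h; per-cell GFP summed per well; curves fitted and categorized by class.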
IL-1B inflam inh: inhibitors of inflammasome signaling (IL-1 beta secretion); activity change, % at 57.5 µM; THP-1 LPS/ATP IL-1B secretion, AlphaLISA, 16 h; active compounds read low; 4.7% of 360,000 active; in the data active means activity change below about -50%; inconclusive means mostly about -30% to -49%; further: on the % scale 0 is the no-effect control and ±100 the full control effect
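THP-1 cells pretreated 1 hr with compounds (up to 57.5 uM final), then stimulated with LPS (250 ng/mL final) plus ATP (1.25 mM final); secreted IL-1B measured by AlphaLISA after 16 hr, decreased signal indicating inhibition.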
TDP1 inh: inhibitors of human tyrosyl-DNA phosphodiesterase TDP1 | Potency, µM (titrated, usually from 130 µM), inactives show at the top dose activity change, negative = inhibition, most hits filed as inhibitors | recombinant TDP1, AlphaScreen DNA substrate cleavage | 0.28% of 350,000 active; further: potency means the concentration at half of the fitted maximal effect; on the % scale 0 is the no-effect control and ±100 the full control effect; nearly all actives have a fitted effect of over 40% in size
Target sequence (Q9NUW8 whole entry, looked up): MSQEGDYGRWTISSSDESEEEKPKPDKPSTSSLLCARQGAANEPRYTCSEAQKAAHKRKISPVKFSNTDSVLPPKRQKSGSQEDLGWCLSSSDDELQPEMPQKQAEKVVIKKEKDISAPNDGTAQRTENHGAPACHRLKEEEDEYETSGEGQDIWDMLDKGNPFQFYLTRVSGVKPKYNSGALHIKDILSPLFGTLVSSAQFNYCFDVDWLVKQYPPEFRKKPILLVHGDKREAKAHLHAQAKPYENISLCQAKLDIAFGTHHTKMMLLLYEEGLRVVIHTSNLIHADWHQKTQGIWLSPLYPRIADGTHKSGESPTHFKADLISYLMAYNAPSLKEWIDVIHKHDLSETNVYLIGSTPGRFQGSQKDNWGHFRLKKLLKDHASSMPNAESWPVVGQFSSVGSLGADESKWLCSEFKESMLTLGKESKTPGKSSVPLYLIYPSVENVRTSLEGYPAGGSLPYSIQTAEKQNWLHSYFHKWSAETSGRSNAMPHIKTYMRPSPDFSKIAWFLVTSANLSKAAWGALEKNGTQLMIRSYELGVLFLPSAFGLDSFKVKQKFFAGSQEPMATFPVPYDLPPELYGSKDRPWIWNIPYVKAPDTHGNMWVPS
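Signal: AlphaScreen proximity between streptavidin donor and anti-FITC acceptor beads on intact substrate. Reaction: Tdp1 1 nM, substrate 15 nM final, 5 min RT after 15 min compound preincubation.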
HepG2 viability: kills HepG2 cells in TGF-b inhibitor counter-screen | HepG2 CAGA-GFP viability, ATP luminescence, 18 h | AID 588856 | 0.76% of 410,000 active | Potency, µM (doses to about 46.1 µM), inactives show at the highest dose activity change, negative = cytotoxicity, hits mostly cytotoxic; further: potency means the concentration at half of the fitted maximal effect
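CellTiter-Glo luminescence gave cytotoxicity after 18 hours at 37 degrees C. The cells were HepG2 CAGA-GFP in 1% FBS DMEM, stimulated with 500 pg/mL TGF-beta after compound addition. %Activity was normalised to no-cell wells (complete cell-killing) and DMSO (no toxicity), and curves were fitted and classified.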
* marks the source's active call; other numbers are inactive results; [ ] = dose if it differs, or a comment. Unless noted, the call rests on the fitted dose curve; in most records, active means well fitted curve in the direction sought with a large enough effect; inconclusive means small, poorly fitted or top-dose-only effect, or another doubt; inactive means no such curve, though single readings can be large; an effect the other way counts as inactive or inconclusive.

For O=C(Nc1cccc(F)c1)N1CC[C@@]2(CCCN(C(=O)c3cccc(F)c3)C2)C1 the results were TDP1 cell CPT 8% and DT40 TDP1 no CPT -5%.
`COc1nc(-c2ccc(C)cc2)ccc1-c1noc(-c2ccc(C(C)(C)C)cc2)n1` gave TDP1 cell CPT inconclusive, DT40 TDP1 no CPT inconclusive, TGFb inhibitor -19%, TDP1 inh 0% and HepG2 viability -27%.
`CC(=O)c1ccc(NC(=O)C(C)Oc2ccc(N(C)S(=O)(=O)c3ccc(C)cc3)cc2)cc1` (stereo not drawn) gave TDP1 cell CPT inconclusive, DT40 TDP1 no CPT inconclusive, TGFb inhibitor inconclusive, IL-1B inflam inh -18, TDP1 inh -2% and HepG2 viability 1%.
Screening COc1ccc(-n2c(SCC(=O)Nc3cccc(C(=O)O)c3)nnc2-c2ccco2)cc1 returned TDP1 cell CPT -7%, DT40 TDP1 no CPT 0%, TGFb inhibitor -30%, IL-1B inflam inh 12, TDP1 inh 0% and HepG2 viability -34%.
`O=C(COc1ccccc1)Nc1nnc(SCc2cc(=O)n3cc(Cl)ccc3n2)s1` gave TDP1 cell CPT 3%, DT40 TDP1 no CPT 1%, TGFb inhibitor 0%, TDP1 inh 3% and HepG2 viability -16%.
For Cc1ccccc1NS(=O)(=O)c1ccc(C(=O)N2CCN(c3ccccn3)CC2)cc1 the results were TDP1 cell CPT inconclusive, DT40 TDP1 no CPT 15µM*, TGFb inhibitor -1%, IL-1B inflam inh -4, TDP1 inh 1% and HepG2 viability -19%.
CCOC(=O)c1ccc(N=C2SC(C(=O)Nc3ccccc3)CC(=O)N2C)cc1 (stereo not drawn) was read as TDP1 cell CPT -23%, DT40 TDP1 no CPT -17%, TGFb inhibitor 0%, TDP1 inh 0%[12.3 µM] and HepG2 viability -12%.
Screening COCc1ccc(CN2CCc3c([nH]c4ccccc34)C2C(C)(C)C)o1 (stereo not drawn) returned TDP1 cell CPT inconclusive, DT40 TDP1 no CPT inconclusive, TGFb inhibitor inconclusive, IL-1B inflam inh -53*, TDP1 inh -8% and HepG2 viability -15%.
Screening CCOc1ccc(CCNc2ncnc3onc(-c4ccc(Cl)cc4)c23)cc1 returned TDP1 cell CPT 9.2µM*, DT40 TDP1 no CPT 8.2µM*, TGFb inhibitor -5%, TDP1 inh 4% and HepG2 viability -17%.
Screening CCc1ncc(CN2CCCC(C(=O)Nc3cccc(-c4ccc(F)cc4)c3)C2)cn1 (stereo not drawn) returned TDP1 cell CPT 23µM*, DT40 TDP1 no CPT 16µM*, TGFb inhibitor 4%, IL-1B inflam inh -12, TDP1 inh 6% and HepG2 viability -9%.
For Cc1ccc(-c2cc(C(=O)NC3CCCCC3)no2)cc1 the results were TDP1 cell CPT 3%, DT40 TDP1 no CPT -22%, TGFb inhibitor 2%, IL-1B inflam inh -15 and HepG2 viability 10%.
`CCOc1ccc(/C=N/Nc2ccccc2)cc1` gave TDP1 cell CPT inconclusive, DT40 TDP1 no CPT 15µM*, TGFb inhibitor -5%, IL-1B inflam inh 23 and HepG2 viability -24%.
`O=C(Nc1ccccc1)c1cc2ccccc2s1` gave TDP1 cell CPT 1%, DT40 TDP1 no CPT -24%, TGFb inhibitor -3%, IL-1B inflam inh 19 and HepG2 viability -38%.
CC(C)[C@H](NC(=O)c1ccc(F)cc1)C(=O)N(C)Cc1cccs1 was read as TDP1 cell CPT -22%, DT40 TDP1 no CPT 1%, TGFb inhibitor -11%, IL-1B inflam inh 0, TDP1 inh 0% and HepG2 viability -11%.
Screening Cc1ccccc1-n1c(SCC(=O)c2c(N)n(C)c(=O)n(C)c2=O)nc2sc3c(c2c1=O)CCCC3 returned TDP1 cell CPT 18µM*, DT40 TDP1 no CPT 23µM*, TGFb inhibitor -26%, IL-1B inflam inh 10, TDP1 inh 0% and HepG2 viability -40%.
For CCc1ccc(OCCCC(=O)NCc2ccccc2)cc1 the results were TDP1 cell CPT 29µM*, DT40 TDP1 no CPT 21µM*, TGFb inhibitor -28%, IL-1B inflam inh 6, TDP1 inh 4% and HepG2 viability -14%.
Cc1ccc(C)c(Cn2cc(CCC(=O)NC3CCCCC3)c3ccccc32)c1 was read as TDP1 cell CPT inconclusive, DT40 TDP1 no CPT inconclusive, TGFb inhibitor -3%, TDP1 inh -3% and HepG2 viability 4%.
Screening CC(C)c1ccc(CN2CCC2(C)C(=O)Nc2cccc(Oc3ccccc3)c2)cc1 (stereo not drawn) returned TDP1 cell CPT inconclusive, DT40 TDP1 no CPT 18µM*, TGFb inhibitor -2%, IL-1B inflam inh 29 and HepG2 viability -17%.
For O=C(CCC(=O)N/N=C/c1cc(Cl)cc(Cl)c1O)NCc1ccccc1 the results were TDP1 cell CPT inconclusive, DT40 TDP1 no CPT 23µM*, TGFb inhibitor -23%, IL-1B inflam inh 166, TDP1 inh 8% and HepG2 viability -25%.
CCc1nnc(N/N=C/c2cccs2)n1N was read as TDP1 cell CPT 26µM*, DT40 TDP1 no CPT inconclusive, TGFb inhibitor 13µM*, IL-1B inflam inh 0, TDP1 inh 8% and HepG2 viability -98%.
`Cn1cc(CN2CCC(C(=O)NC(c3ccc(F)cc3)c3ccc4ccccc4n3)CC2)c2ccccc21` (stereo not drawn) gave TDP1 cell CPT 12µM*, DT40 TDP1 no CPT 7.3µM*, TGFb inhibitor inconclusive, IL-1B inflam inh -81* and HepG2 viability 10µM*.
For COc1ccc(CN2C(=NC(=O)c3ccccc3)SC3CS(=O)(=O)CC32)cc1OC (stereo not drawn) the results were TDP1 cell CPT 0%, DT40 TDP1 no CPT 4%, TGFb inhibitor 1%, IL-1B inflam inh -57*, TDP1 inh 3% and HepG2 viability -4%.
For O=C(C1CCN(C2CC(=O)N(c3cccc(Cl)c3)C2=O)CC1)N1CCCC1 (stereo not drawn) the results were TDP1 cell CPT 16µM*, DT40 TDP1 no CPT inconclusive, TGFb inhibitor inconclusive, IL-1B inflam inh 2, TDP1 inh 9% and HepG2 viability -1%.
CCc1ccccc1NC(=O)CCNS(=O)(=O)c1ccc2c(c1)CCN2C(=O)C1CC1 was read as TDP1 cell CPT inconclusive, DT40 TDP1 no CPT 18µM*, TGFb inhibitor -6%, TDP1 inh 10% and HepG2 viability -8%.
For CC(C)N(C(=O)Cn1cc(SCC(=O)Nc2ccccc2C(F)(F)F)c2ccccc21)C(C)C the results were TDP1 cell CPT -6%, DT40 TDP1 no CPT -17%, TGFb inhibitor 1%, TDP1 inh -5% and HepG2 viability 4%.
Screening Fc1ccc(-c2ccc3c(c2)C2CC3CCN2)cc1 (stereo not drawn) returned TDP1 cell CPT 18µM*, DT40 TDP1 no CPT 23µM*, TGFb inhibitor -29%, IL-1B inflam inh 0 and HepG2 viability -33%.

Source: PubChem (National Center for Advancing Translational Sciences (NCATS))
